{"source": "PubChem BioAssay (EPA / NIEHS)", "key": {"[1]": {"test": "STM_H9_OrnCyssISnorm_ratio: Stemina devTOX quickPredict H9 human embryonic stem cell (hESC)-based Assay for Ornithine (ORN):Cystine (CYSS) Ratio (AID 2283714)", "in_short": "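Undifferentiated H9 hESCs were exposed to compound for 72h with media and chemical replaced every 24h. Final 24-h conditioned media were deproteinized and analysed by UPLC-HRMS. ORN and CYSS peak areas were normalized to C13 internal standards and the ratio taken versus 0.1% DMSO.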"}, "[2]": {"test": "ACEA_ER_AUC_viability: ACEA Biosciences xCELLigence Real-Time Cell Analysis on Estrogen Receptor Agonism for Viability (AID 2283782);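 also: continuous compound exposure with impedance area under curve over 80 h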", "in_short": "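T-47D human breast cells in phenol red-free RPMI1640 with 10% charcoal-stripped FBS were dosed with an 8-point 1:4 dilution series from 100 uM top final concentration, in duplicate. Impedance-based growth was followed for 80 h; AUC analysed versus DMSO.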"}, "[3]": {"test": "CEETOX_H295R_MTT_cell_viability: Viability Assessment in the CeeTox HT-H295R MTT Assay (AID 2283718; active = hit-call score of the fitted dose curve at least 0.9, where 1 is the maximum; inactive = score below 0.9;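 as to AC50: curve fitted both ways so AC50 may mark viability loss or gain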)", "in_short": "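H295R cells prestimulated 48 h with 10 uM forskolin, then exposed 48 h to test chemical (0.1% DMSO final). Viability by MTT (0.5 mg/ml, 4 h, 37 C), absorbance 570/650 nm; percent change versus DMSO, bidirectional fit.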"}, "[4]": {"molecular_target": "Luciferin 4-monooxygenase (Photinus pyralis) (UniProt P08659)", "sequence (P08659 whole entry, looked up)": "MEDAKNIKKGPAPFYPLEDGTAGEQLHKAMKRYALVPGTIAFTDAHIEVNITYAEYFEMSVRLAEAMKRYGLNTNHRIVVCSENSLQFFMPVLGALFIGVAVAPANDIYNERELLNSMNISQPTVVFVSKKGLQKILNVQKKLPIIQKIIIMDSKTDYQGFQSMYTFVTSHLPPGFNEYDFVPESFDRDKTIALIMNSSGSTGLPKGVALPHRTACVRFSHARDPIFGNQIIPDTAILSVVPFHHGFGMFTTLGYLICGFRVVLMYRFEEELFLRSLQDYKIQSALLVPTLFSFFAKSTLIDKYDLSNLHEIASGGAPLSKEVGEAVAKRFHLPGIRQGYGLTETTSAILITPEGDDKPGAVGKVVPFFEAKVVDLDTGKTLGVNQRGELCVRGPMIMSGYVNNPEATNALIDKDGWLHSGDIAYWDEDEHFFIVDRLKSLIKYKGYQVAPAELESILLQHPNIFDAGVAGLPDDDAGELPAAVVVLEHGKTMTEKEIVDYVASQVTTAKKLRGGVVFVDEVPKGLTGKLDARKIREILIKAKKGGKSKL", "test": "CCTE_Simmons_QuantiLum_inhib_2: CCTE's Firefly Luciferase Inhibition Assay, Simmons Lab (AID 2283767);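 as to AC50: potency for inhibitors that lower luciferase luminescence relative to DMSO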", "in_short": "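Recombinant firefly luciferase (5 ng/well, 200 mM potassium phosphate with 1 mg/ml BSA) was exposed to 8 concentrations from 5 nM to 87.5 uM (final, 0.5% DMSO) for 30 min at 37C in the dark. Loss of luminescence versus DMSO was read after injecting D-luciferin/ATP-analogue reagent.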"}, "[5]": {"test": "ACEA_AR_agonist_AUC_viability: ACEA Biosciences xCELLigence Real-Time Cell Analysis on Androgen Receptor Agonism for Viability (AID 2283775)", "in_short": "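Read-out is area under the impedance curve at 80 h post-dose in 22Rv1 cells, with DMSO as baseline and signal loss taken as reduced viability. Compounds ran in duplicate from 100 uM final.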"}, "[6]": {"test": "STM_H9_CystineISnorm_perc: Stemina devTOX quickPredict H9 human embryonic stem cell (hESC)-based Assay for Cystine (CYSS) Metabolite Biomarker, Normalized (AID 2283713; active = hit-call score of the fitted dose curve at least 0.9, where 1 is the maximum; inactive = score below 0.9)", "in_short": "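Undifferentiated H9 hESCs were exposed to compound for 72h, with medium and compound replaced every 24h. Final-24h conditioned medium was deproteinized and analyzed by UPLC-HRMS. Cystine EIC area was normalized to spiked C13 standard and 0.1% DMSO median.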"}, "[7]": {"test": "Tanguay_ZF_120hpf_ActivityScore_legacy: (Legacy) Oregon State University Tanguay Lab 120 Hour Post-fertilization zebrafish Assay Score for Activity (AID 2283742)", "in_short": "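Tropical 5D wild-type zebrafish embryos, dechorionated with pronase at 4 hpf, were exposed singly from 6 hpf to 120 hpf statically at 28C in 0.64% DMSO. Malformations and mortality were scored as binary by brightfield, with the activity score combining 18 morphology components.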"}, "[8]": {"test": "ACEA_AR_antagonist_AUC_viability: ACEA Biosciences xCELLigence Real-Time Cell Analysis on Androgen Receptor Antagonism for Viability (AID 2283776);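 also: hits lower the growth signal relative to DMSO meaning cytotoxicity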", "in_short": "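22Rv1 human prostate cancer cells were seeded on electrode plates, monitored overnight, then exposed to eight 1:4 dilutions from 100 uM final. Impedance-based growth kinetics at 80 h gave an AUC viability endpoint normalized to DMSO.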"}, "[9]": {"test": "STM_H9_NormalizedViability: Cytotoxicity Assessment at 120 hours in the Stemina devTOX quickPredict H9 human embryonic stem cell (hESC)-based Assay (AID 2283784)", "in_short": "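Undifferentiated H9 hESCs kept pluripotent were exposed to compound, with media and chemical replaced every 24h. CellTiter-Fluor protease-substrate fluorescence was background-corrected and normalized per plate to the 0.1% DMSO vehicle; signal loss indicates reduced viability.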"}, "AR (gene 367) [10]": {"molecular_target": "AR (gene 367) (UniProt P10275)", "sequence (P10275 whole entry, looked up)": "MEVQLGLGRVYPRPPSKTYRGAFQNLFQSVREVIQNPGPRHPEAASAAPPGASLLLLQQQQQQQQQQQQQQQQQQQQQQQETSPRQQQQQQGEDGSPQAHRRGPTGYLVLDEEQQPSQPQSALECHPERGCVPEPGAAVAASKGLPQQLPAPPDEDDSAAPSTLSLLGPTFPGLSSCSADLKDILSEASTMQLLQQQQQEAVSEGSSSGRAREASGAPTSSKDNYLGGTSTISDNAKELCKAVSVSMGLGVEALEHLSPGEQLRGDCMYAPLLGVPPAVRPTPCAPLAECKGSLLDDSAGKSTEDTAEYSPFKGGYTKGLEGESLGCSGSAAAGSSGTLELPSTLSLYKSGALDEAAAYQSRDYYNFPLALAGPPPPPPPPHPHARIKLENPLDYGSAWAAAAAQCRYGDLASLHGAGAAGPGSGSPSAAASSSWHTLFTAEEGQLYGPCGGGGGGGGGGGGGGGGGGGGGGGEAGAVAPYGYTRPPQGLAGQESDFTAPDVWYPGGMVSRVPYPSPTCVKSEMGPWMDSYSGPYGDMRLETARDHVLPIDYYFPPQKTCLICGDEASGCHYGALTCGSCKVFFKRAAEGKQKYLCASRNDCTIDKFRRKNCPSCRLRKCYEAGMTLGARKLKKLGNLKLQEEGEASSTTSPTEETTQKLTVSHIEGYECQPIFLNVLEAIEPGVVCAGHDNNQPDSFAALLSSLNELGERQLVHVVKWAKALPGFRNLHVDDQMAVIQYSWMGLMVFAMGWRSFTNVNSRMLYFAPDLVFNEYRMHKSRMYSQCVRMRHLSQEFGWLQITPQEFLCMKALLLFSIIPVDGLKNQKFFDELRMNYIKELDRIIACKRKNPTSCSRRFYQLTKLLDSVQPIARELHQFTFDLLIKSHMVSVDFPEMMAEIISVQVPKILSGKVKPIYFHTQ", "test": "ACEA_AR_antagonist_80hr: ACEA Biosciences xCELLigence Real-Time Cell Analysis on Androgen Receptor Antagonism for Proliferation (AID 2283787);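 also: hits lower the impedance growth signal relative to DMSO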", "in_short": "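Impedance readout (RT-CES), 80 h post-dose; loss-of-signal vs DMSO baseline. 22Rv1 cells in assay medium. Compounds: 8-pt 1:4 series, max 100 uM final, up to 0.5% DMSO; n = 2.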"}, "AR (gene 367) [11]": {"molecular_target": "AR (gene 367) (UniProt P10275)", "test": "ACEA_AR_agonist_80hr: ACEA Biosciences xCELLigence Real-Time Cell Analysis on Androgen Receptor Agonism for Proliferation (AID 2283783);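 also: hits increase impedance growth signal above DMSO baseline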", "in_short": "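22Rv1 human prostate cancer cells were seeded after preconditioning in assay medium and monitored overnight, then dosed in an eight-point 1:4 dilution series from 100 uM (≤0.5% DMSO). Impedance-based growth was read at 80 h, gain-of-signal versus DMSO.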"}}, "note": "Inconclusive results are not listed. Calls of active or inactive are those of the source. The calls were made as follows, unless noted: active = hit-call score of the fitted dose curve at least 0.9, where 1 is the maximum; inconclusive = response in the unintended direction; inactive = score below 0.9."}
{"smiles": "O=C1c2ccccc2C(=O)c2c(O)ccc(O)c21", "values": [{"measurement": "AC50", "setting": "[1]", "value": "10 µM (active)"}, {"measurement": "outcome", "setting": "[2]", "value": "inactive"}]}
{"smiles": "CC(C)(C)CC(C)(C)c1ccc(OCCOCC[N+](C)(C)Cc2ccccc2)cc1", "values": [{"measurement": "outcome", "setting": "[3]", "value": "inactive"}]}
{"smiles": "Cc1cc(C)nc(NS(=O)(=O)c2ccc(N)cc2)n1", "values": [{"measurement": "outcome", "setting": "[4]", "value": "inactive"}]}
{"smiles": "COc1ccc(CCN2CCC(Nc3nc4ccccc4n3Cc3ccc(F)cc3)CC2)cc1", "values": [{"measurement": "outcome", "setting": "[3]", "value": "inactive"}]}
{"smiles": "O=C(Nc1ccc2c(O)c(N=Nc3ccc(N=Nc4ccc(S(=O)(=O)O)cc4)cc3)c(S(=O)(=O)O)cc2c1)c1ccccc1", "values": [{"measurement": "outcome", "setting": "[3]", "value": "inactive"}, {"measurement": "AC50", "setting": "[4]", "value": "20.7 µM (active)"}, {"measurement": "outcome", "setting": "[5]", "value": "inactive"}, {"measurement": "outcome", "setting": "[2]", "value": "inactive"}]}
{"smiles": "CC(C)NCC(O)COc1ccc(CC(N)=O)cc1", "note": "(stereo not drawn)", "values": [{"measurement": "outcome", "setting": "[4]", "value": "inactive"}, {"measurement": "outcome", "setting": "[5]", "value": "inactive"}]}
{"smiles": "CS(=O)(=O)OCCCCOS(C)(=O)=O", "values": [{"measurement": "AC50", "setting": "[6]", "value": "5.25 µM (active)"}, {"measurement": "AC50", "setting": "[1]", "value": "31.2 µM (active)"}, {"measurement": "outcome", "setting": "[7]", "value": "inactive"}, {"measurement": "outcome", "setting": "[4]", "value": "inactive"}, {"measurement": "outcome", "setting": "[5]", "value": "inactive"}, {"measurement": "outcome", "setting": "[8]", "value": "inactive"}, {"measurement": "AC50", "setting": "[9]", "value": "23.6 µM (active)"}]}
{"smiles": "BrCc1cccc(Oc2ccccc2)c1", "values": [{"measurement": "outcome", "setting": "[3]", "value": "inactive"}, {"measurement": "outcome", "setting": "[5]", "value": "inactive"}, {"measurement": "outcome", "setting": "[8]", "value": "inactive"}, {"measurement": "outcome", "setting": "AR (gene 367) [10]", "value": "inactive"}]}
{"smiles": "COc1ccc(OC)c(N=Nc2c(O)ccc3ccccc23)c1", "values": [{"measurement": "outcome", "setting": "[3]", "value": "inactive"}]}
{"smiles": "Cc1ccc(S(=O)(=O)Oc2ccc(N=Nc3ccc(-c4ccc(N=Nc5c(O)ccc6cc(S(=O)(=O)O)cc(S(=O)(=O)O)c56)c(C)c4)cc3C)cc2)cc1", "values": [{"measurement": "AC50", "setting": "[4]", "value": "17.4 µM (active)"}, {"measurement": "AC50", "setting": "[5]", "value": "7.03 µM (active)"}, {"measurement": "AC50", "setting": "[8]", "value": "2.55 µM (active)"}, {"measurement": "AC50", "setting": "AR (gene 367) [10]", "value": "5.11 µM (active)"}]}
{"smiles": "COc1ccc(N=Nc2cc(C)c(N=Nc3ccc(S(=O)(=O)O)cc3)cc2OC)cc1", "values": [{"measurement": "outcome", "setting": "[3]", "value": "inactive"}, {"measurement": "AC50", "setting": "[4]", "value": "53.8 µM (active)"}]}
{"smiles": "CC(CN=Cc1ccccc1O)N=Cc1ccccc1O", "note": "(stereo not drawn)", "values": [{"measurement": "AC50", "setting": "[3]", "value": "2.57 µM (active)"}, {"measurement": "outcome", "setting": "[4]", "value": "inactive"}, {"measurement": "AC50", "setting": "[5]", "value": "6.64 µM (active)"}, {"measurement": "AC50", "setting": "[8]", "value": "4.63 µM (active)"}]}
{"smiles": "CCOC(=O)c1ccc(N)cc1", "values": [{"measurement": "outcome", "setting": "[4]", "value": "inactive"}, {"measurement": "outcome", "setting": "[5]", "value": "inactive"}, {"measurement": "outcome", "setting": "[8]", "value": "inactive"}, {"measurement": "outcome", "setting": "[2]", "value": "inactive"}]}
{"smiles": "CC1(C)C(=O)N(Cl)C(=O)N1Br", "values": [{"measurement": "outcome", "setting": "[3]", "value": "inactive"}, {"measurement": "outcome", "setting": "[5]", "value": "inactive"}]}
{"smiles": "CCC(C)c1cc([N+](=O)[O-])cc([N+](=O)[O-])c1OC(=O)OC(C)C", "note": "(stereo not drawn)", "values": [{"measurement": "outcome", "setting": "[3]", "value": "inactive"}]}
{"smiles": "Cc1cc(=O)oc2cc(N(C)C)ccc12", "values": [{"measurement": "outcome", "setting": "[3]", "value": "inactive"}, {"measurement": "outcome", "setting": "[5]", "value": "inactive"}, {"measurement": "outcome", "setting": "[2]", "value": "inactive"}]}
{"smiles": "CCCCCCCCN1CCCC1=O", "values": [{"measurement": "AC50", "setting": "[3]", "value": "0.882 µM (active)"}]}
{"smiles": "COCCc1ccc(OCC(O)CNC(C)C)cc1", "note": "(stereo not drawn)", "values": [{"measurement": "outcome", "setting": "[3]", "value": "inactive"}]}
{"smiles": "Cc1cc(S(=O)(=O)O)ccc1N=Nc1c(O)ccc2ccccc12", "values": [{"measurement": "AC50", "setting": "[4]", "value": "27.8 µM (active)"}, {"measurement": "outcome", "setting": "[5]", "value": "inactive"}]}
{"smiles": "CC(C)Nc1nc(N)nc(Cl)n1", "values": [{"measurement": "outcome", "setting": "[3]", "value": "inactive"}]}
{"smiles": "CCCCCCCCCC(=O)OC", "values": [{"measurement": "outcome", "setting": "[5]", "value": "inactive"}]}
{"smiles": "c1ccc(Oc2ccccc2)cc1", "values": [{"measurement": "outcome", "setting": "[5]", "value": "inactive"}]}
{"smiles": "O=Cc1ccccc1S(=O)(=O)O", "values": [{"measurement": "AC50", "setting": "[5]", "value": "1.24 µM (active)"}]}
{"smiles": "CSCCC=O", "values": [{"measurement": "outcome", "setting": "[4]", "value": "inactive"}, {"measurement": "AC50", "setting": "[2]", "value": "85.8 µM (active)"}]}
{"smiles": "C[C@H]1O[C@@H](O[C@H]2[C@@H](O)C[C@H](O[C@H]3[C@@H](O)C[C@H](O[C@H]4CC[C@@]5(C)[C@H](CC[C@@H]6[C@@H]5C[C@@H](O)[C@]5(C)[C@@H](C7=CC(=O)OC7)CC[C@]65O)C4)O[C@@H]3C)O[C@@H]2C)C[C@H](O)[C@@H]1O", "values": [{"measurement": "AC50", "setting": "[5]", "value": "0.00928 µM (active)"}, {"measurement": "AC50", "setting": "[8]", "value": "0.0148 µM (active)"}, {"measurement": "AC50", "setting": "[2]", "value": "0.0803 µM (active)"}, {"measurement": "outcome", "setting": "AR (gene 367) [11]", "value": "inactive"}, {"measurement": "AC50", "setting": "AR (gene 367) [10]", "value": "0.00928 µM (active)"}]}
